Assay results published in PubChem BioAssay.
The source made the active and inactive calls.

How the values were obtained:
[1] = system: Human papillomavirus type 1a protein E7 (residues 44-93); experiment: small molecules binding HPV E7 44-93 – biochemical, small-molecule microarray, residues 44-93, 635 nm fluorescence, primary screen (AID 1108); conditions: fluorescence 635 nm, higher = more signal;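 note: E7 fragment applied at 1 µg/mL in TBST for 1 h at 4 C; score combines spot fluorescence with its signal to noise ratio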
[2] = hepatitis C replication reporter changes, two-sided – Huh7 cells, luciferase reporter, HCV replication inhibitor project, primary screen (AID 1109); conditions: Huh7 HCV replicon luciferase reporter, 48 h; higher = more signal;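 note: huh7 hepatoma cells harbouring a luciferase neomycin HCV replicon reporter; luciferase luminescence as measure of HCV replicon replication; test concentration not given here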
[3] = target: Left-right determination factor 2 (Homo sapiens) (UniProt O00292); experiment: small molecules binding LEFTY2 protein – biochemical, small-molecule microarray, 635 nm fluorescence scan, primary screen (AID 1110); conditions: higher = more signal
Left-right determination factor 2 (Homo sapiens), sequence (O00292 whole entry, looked up): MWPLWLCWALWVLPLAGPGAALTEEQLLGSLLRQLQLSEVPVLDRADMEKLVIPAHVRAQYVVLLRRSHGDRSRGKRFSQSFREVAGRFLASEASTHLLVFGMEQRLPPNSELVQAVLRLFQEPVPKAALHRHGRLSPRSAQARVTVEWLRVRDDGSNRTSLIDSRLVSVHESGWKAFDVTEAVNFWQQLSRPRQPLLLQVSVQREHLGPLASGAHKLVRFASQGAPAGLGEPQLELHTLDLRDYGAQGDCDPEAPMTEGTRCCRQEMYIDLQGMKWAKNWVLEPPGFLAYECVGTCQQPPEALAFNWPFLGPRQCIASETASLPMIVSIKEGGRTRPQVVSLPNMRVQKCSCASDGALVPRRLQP

[4] = target: Calmodulin-1 (Homo sapiens) (UniProt P0DP23); experiment: small molecules binding calmodulin-1 with EGTA – biochemical, small-molecule microarray, Cy5-labelled CALM1, profiling panel (AID 1111); conditions: Cy5-CALM1 binding fluorescence, higher = more signal;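 note: labelled calmodulin applied in Tris saline Tween buffer holding calcium plus EGTA and DTT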
[5] = target: Calmodulin-1 (Homo sapiens) (UniProt P0DP23); experiment: small molecules binding Ca-loaded calmodulin-1 – biochemical, small-molecule microarray, Cy5-labelled CALM1, plus calcium, artefact control for SMM control-protein annotation, profiling panel (AID 1112); conditions: Cy5-CALM1 binding fluorescence, higher = more signal;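 note: score merges spot fluorescence with signal to noise from triplicate slides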
[6] = probe aWnt5a binding to arrayed compounds – biochemical, biotinylated probe, 635/667 nm fluorescence, primary screen (AID 1113); conditions: small-molecule microarray, higher = more signal;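 note: score merges 667 nm fluorescence intensity with signal-to-noise per printed feature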
[7] = probe aShh binding to arrayed compounds – biochemical, biotinylated probe, 635/667 nm fluorescence, primary screen (AID 1114); conditions: small-molecule microarray, higher = more signal;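 note: probe is biotin-labelled aShh protein from a stem cell growth factor screen; measures binding of labelled protein to compounds printed on the slide; score merges feature fluorescence at 667 nm with signal-to-noise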
[8] = probe aNog binding to arrayed compounds – biochemical, biotinylated probe, 635/667 nm fluorescence, primary screen (AID 1115); conditions: small-molecule microarray, higher = more signal;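 note: probe is biotinylated aNog protein used at 0.15 µg/mL for 1 h at 4 C; z-score combines 667 nm fluorescence of each spot with its signal to noise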
[9] = target: Torsin-1A-interacting protein 1 (Homo sapiens) (UniProt Q5JTV8); experiment: compound microarray binding of lysate hLAP1 – cell lysate, small-molecule microarray, COS7 lysate, 635/667 nm fluorescence, primary screen (AID 1116); conditions: 635 nm fluorescence, higher = more signal
Torsin-1A-interacting protein 1 (Homo sapiens), sequence (Q5JTV8 whole entry, looked up): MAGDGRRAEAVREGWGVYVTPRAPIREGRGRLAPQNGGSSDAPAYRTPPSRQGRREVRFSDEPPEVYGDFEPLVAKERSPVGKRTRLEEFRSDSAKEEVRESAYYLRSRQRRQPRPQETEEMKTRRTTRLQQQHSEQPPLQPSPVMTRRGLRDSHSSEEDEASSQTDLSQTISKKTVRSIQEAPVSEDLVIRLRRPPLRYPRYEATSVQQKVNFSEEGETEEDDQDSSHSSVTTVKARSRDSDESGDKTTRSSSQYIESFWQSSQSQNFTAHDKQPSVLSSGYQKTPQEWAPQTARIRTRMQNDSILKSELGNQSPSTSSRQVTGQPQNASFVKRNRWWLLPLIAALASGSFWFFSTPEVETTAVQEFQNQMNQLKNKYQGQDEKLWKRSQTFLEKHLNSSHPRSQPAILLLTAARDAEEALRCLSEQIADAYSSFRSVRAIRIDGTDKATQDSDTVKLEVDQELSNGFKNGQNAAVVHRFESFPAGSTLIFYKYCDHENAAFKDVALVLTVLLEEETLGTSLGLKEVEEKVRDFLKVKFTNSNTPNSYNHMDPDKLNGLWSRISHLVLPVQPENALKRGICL

[10] = target: Alpha-bungarotoxin (Bungarus multicinctus) (UniProt P60615); experiment: compounds binding labelled alpha-BTX control protein – biochemical, small-molecule microarray, Alexa647 label, 635/667 nm fluorescence, artefact control for SMM control protein annotation, profiling panel (AID 1117); conditions: alpha-BTX-A647 binding fluorescence, higher = more signal
Alpha-bungarotoxin (Bungarus multicinctus), sequence (P60615 whole entry, looked up): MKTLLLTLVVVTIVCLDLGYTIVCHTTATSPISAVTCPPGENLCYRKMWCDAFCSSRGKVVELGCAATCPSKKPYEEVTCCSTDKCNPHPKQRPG

Albumin (Bos taurus) = Albumin (Bos taurus) (UniProt P02769); experiment: compounds binding labelled BSA control protein – biochemical, small-molecule microarray, Alexa647 label, 635/667 nm fluorescence, artefact control for SMM control protein annotation, profiling panel (AID 1118); conditions: BSA-A647 binding, fluorescence 635 nm, higher = more signal;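 note: score merges 667 nm emission intensity and signal-to-noise per printed compound spot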
Albumin (Bos taurus), sequence (P02769 whole entry, looked up): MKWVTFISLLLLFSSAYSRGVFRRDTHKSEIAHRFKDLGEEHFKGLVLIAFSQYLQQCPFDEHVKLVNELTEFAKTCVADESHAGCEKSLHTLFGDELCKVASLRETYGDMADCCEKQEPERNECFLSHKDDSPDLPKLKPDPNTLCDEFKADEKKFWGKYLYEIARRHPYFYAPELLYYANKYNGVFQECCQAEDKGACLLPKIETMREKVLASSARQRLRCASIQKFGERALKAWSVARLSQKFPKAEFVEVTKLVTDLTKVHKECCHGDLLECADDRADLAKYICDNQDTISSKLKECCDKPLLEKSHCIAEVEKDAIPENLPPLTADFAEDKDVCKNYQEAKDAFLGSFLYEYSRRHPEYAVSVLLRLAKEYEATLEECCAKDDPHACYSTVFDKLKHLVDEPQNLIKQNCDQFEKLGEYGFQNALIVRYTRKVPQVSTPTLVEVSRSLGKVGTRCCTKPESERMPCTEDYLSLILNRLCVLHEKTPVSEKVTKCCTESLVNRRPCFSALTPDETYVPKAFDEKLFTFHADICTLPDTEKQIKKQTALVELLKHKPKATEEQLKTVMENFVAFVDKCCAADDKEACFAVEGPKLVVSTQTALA

[11] = probe aXIP binding to arrayed compounds – biochemical, NeuroSMM set, 635/667 nm fluorescence, primary screen (AID 1119); conditions: small-molecule microarray, higher = more signal, called active from +8 up or from −8 down;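 note: probe is the protein aXip251-270 applied at 1 µg/mL to compound-printed slides; binding of probe to printed compounds measured as 667 nm fluorescence plus signal to noise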
[12] = probe aNOTCH3 binding on compound microarray – biochemical, small-molecule microarray, 635/667 nm fluorescence, primary screen (AID 1120); conditions: higher = more signal;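 note: probe is a biotin-tagged antibody raised against NOTCH3 rather than NOTCH3 protein; score merges spot fluorescence near 667 nm with spot signal to noise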
[13] = probe aNOTCH2 binding on compound microarray – biochemical, small-molecule microarray, 635/667 nm fluorescence, primary screen (AID 1121); conditions: higher = more signal;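 note: score merges feature fluorescence read at 667 nm with its signal to noise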
[14] = target: Carbonic anhydrase 2 (Homo sapiens) (UniProt P00918); experiment: compounds binding carbonic anhydrase 2 – biochemical, small-molecule microarray, Alexa647-labelled CAII, profiling panel (AID 1122); conditions: CAII-A647 binding fluorescence, higher = more signal
[15] = COS7 lysate on small-molecule microarray, probe aHis, 635 nm (AID 1123); conditions: COS7 cell lysate, fluorescence, higher = more signal;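 note: z-score combines 667nm fluorescence intensity with signal-to-noise per printed compound spot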
[16] = probe aLAP1 signal on lysate-treated microarray – cell lysate, small-molecule microarray, COS7 lysate, primary screen (AID 1124); conditions: probe aLAP1, fluorescence, higher = more signal;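 note: lysate comes from COS7 cells expressing LAP1 and is applied at 0.3 µg/mL; score merges spot fluorescence near 667 nm with signal-to-noise over triplicate slides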
Sam68 (KHDRBS1) = experiment: compounds binding KHDRBS1 protein – biochemical, small-molecule microarray, 635 nm fluorescence, primary screen (AID 1125); conditions: higher = more signal;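 note: score merges 667 nm channel intensity with signal to noise over triplicate slides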
[17] = system: Chordin-like protein 2 (CHRDL2); experiment: compounds binding chordin-like 2 – biochemical, small-molecule microarray, 635 nm fluorescence, primary screen (AID 1126); conditions: fluorescence 635 nm, higher = more signal;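 note: printed compound slides probed with Chrdl2 protein at 4 µg/mL for 1 h at 4 C; score merges 667 nm emission intensity with signal to noise over three replicate slides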
[18] = target: Concanavalin-A (Canavalia ensiformis) (UniProt P02866); experiment: compounds binding concanavalin A lectin – biochemical, small-molecule microarray, Alexa647 label, 635 nm, artefact control for SMM control protein annotation, primary screen (AID 1127); conditions: ConA-A647 binding fluorescence, higher = more signal;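 note: z combines 667 nm emission intensity with signal-to-noise across three replicate slides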
Concanavalin-A (Canavalia ensiformis), sequence (P02866 whole entry, looked up): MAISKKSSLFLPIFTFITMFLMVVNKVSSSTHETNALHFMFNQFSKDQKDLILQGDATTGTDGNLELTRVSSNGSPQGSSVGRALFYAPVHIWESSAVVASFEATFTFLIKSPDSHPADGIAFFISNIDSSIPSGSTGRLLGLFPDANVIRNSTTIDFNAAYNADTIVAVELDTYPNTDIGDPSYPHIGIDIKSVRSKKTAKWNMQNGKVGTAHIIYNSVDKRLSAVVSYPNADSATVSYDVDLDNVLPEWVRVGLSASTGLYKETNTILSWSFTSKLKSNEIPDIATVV

SMILES | composite z-score [1] | z-score [2] | composite z-score [3] | composite z-score [4] | composite z-score [5] | composite z-score [6] | composite z-score [7] | composite z-score [8] | composite z-score [9] | composite z-score [10] | composite z-score (Albumin (Bos taurus)) | composite Z-score [11] | composite z-score [12] | composite z-score [13] | composite z-score [14] | composite z-score [15] | composite z-score [16] | composite z-score (Sam68 (KHDRBS1)) | composite z-score [17] | composite z-score [18]
CCCCCCCCCCC(O)C1C=CC2C(=O)NC(=O)C2N1Nc1ccccn1 (stereo not given) | 1.08 | -2.64 | -0.765 | 1.4 | 0.945 | -0.0566 | 0.337 | 1.7 | -0.0182 | 0.217 | 0.616 | -0.118 (inactive) | 0.0159 | 0.0118 | 0.287 | 1.85 | -0.0065 | -0.182 | -0.9 | 0.709
Cc1ccc(S[C@]2(C(=O)NCCN3CCOCC3)CC(=O)N(C3Cc4ccccc4C3)[C@@H]2c2ccc(CO)cc2)cc1 | 1.36 | -1.56 | -1.59 | -0.482 | -0.399 | -0.0425 | -0.181 | 0.775 | 0.143 | 0.0451 | 0.0022 | 0.39 (inactive) | -0.159 | -0.0745 | 0.66 | 2.08 | 0.0297 | 0.151 | -0.373 | 0.152
O=C1c2ccccc2[C@](Cc2ccccc2I)(C(=O)NCC(F)(F)F)[C@H](c2ccc(CO)cc2)N1Cc1ccccc1 | 1.42 | -0.673 | -0.38 | 1.4 | 0.464 | -0.155 | 0.0048 | 0.0139 | 0.419 | 0.928 | 0.684 | 0.341 (inactive) | -0.0183 | -0.112 | 0.593 | 2.19 | 0.321 | 1.18 | -0.213 | 1.11
[N-]=[N+]=Nc1ccccc1[C@H]1OC(c2ccc(OCCCO)cc2)=N[C@@]1(Cc1ccccc1)C(=O)NCc1ccccc1 | 1.4 | -3.14 | 0.364 | 0.503 | -0.171 | -0.0492 | 0.0723 | -0.261 | 0.832 | 0.421 | 0.713 | 1.76 (inactive) | 0.256 | -0.0714 | 0.497 | 1.46 | 0.112 | 1.31 | 0.125 | 1.02
CCOC(=O)C[C@H]1[C@H](OC(=O)c2ccc(C(=O)c3ccccc3)cc2)[C@@H](NC(=O)C2CCCCC2)c2cc(OCCCO)ccc2N1C(=O)Cc1ccc(OC)cc1 | 0.773 | -1.96 | 0.0258 | 1.13 | 0.304 | -0.0907 | -0.0769 | -0.0597 | 0.602 | 0.237 | 0.442 | 0.442 (inactive) | 0.18 | 0.208 | 0.106 | 0.954 | 1.04 | 0.693 | 0.386 | 0.312
COCCCNC(=O)[C@]1(Cc2ccccc2)N=C(c2ccc(OCCCO)cc2)O[C@@H]1c1ccccc1N=[N+]=[N-] | 1.24 | -3.4 | -0.314 | 1.61 | 0.24 | 0.008 | -0.0866 | 0.433 | 0.997 | 0.974 | 0.855 | 0.454 (inactive) | 0.0999 | -0.106 | 0.502 | 0.0137 | 0.287 | 1.29 | -0.26 | 1.1
COC(=O)[C@@]1(Cc2ccc(F)cc2)[C@H]2c3cc(C(=O)N4CCCC4)n(Cc4ccccc4)c3C[C@H]2CN1C(=O)c1ccccc1 | 1.07 | -2.41 | -0.253 | 1.98 | 0.666 | -0.0843 | -0.367 | -0.357 | 1.56 | 0.657 | 0.946 | 1.06 (inactive) | 0.23 | 0.0291 | 0.793 | 2.25 | 0.65 | 0.253 | -1.32 | 0.428
[N-]=[N+]=NCc1ccccc1[C@H]1OC(c2ccc(OCCCO)cc2)=N[C@@]1(Cc1ccccc1)C(N)=O | 1.44 | -1.46 | -0.709 | 0.931 | 0.995 | 0.283 | -0.0576 | 0.654 | 1.76 | 2.54 | 0.883 | -0.379 (inactive) | 0.391 | 0.0029 | 0.589 | 2.29 | 0.112 | 1.29 | -0.797 | 1.19
COc1cc2c(cc1OC)CN(C(=O)[C@@H]1[C@H]3C(=O)O[C@H](c4ccccc4)[C@H](c4ccccc4)N3[C@H](c3ccc(OCCO)cc3)[C@@]13C(=O)Nc1ccc(C#CCCO)cc13)CC2 | 1.44 | -1.53 | 1.01 | 1.73 | 1.01 | 0.265 | 0.391 | 1.8 | 1.33 | 1.36 | 0.379 | 1.29 (inactive) | 0.81 | -0.0669 | 0.428 | 2.92 | 0.364 | 1.3 | 0.703 | 1.02
CC(C)N1C(=O)c2ccccc2[C@](C)(C(=O)O)[C@@H]1c1ccc(CO)cc1 | -0.113 | -0.169 | -1.23 | -0.198 | 0.531 | -0.143 | 0.133 | 0.338 | 0.274 | 0.468 | 0.401 | -0.158 (inactive) | -0.103 | 0.16 | 0.326 | 0.119 | 0.755 | -0.769 | -1.49 | -0.0545
[N-]=[N+]=NCc1ccccc1C[C@]1(C(=O)NCCN2CCOCC2)COC(c2ccc(OCCCO)cc2)=N1 | 1.44 | -1.79 | -0.389 | 0.74 | -0.096 | 0.0479 | -0.0119 | -0.509 | 0.555 | -0.0034 | 0.854 | 0.689 (inactive) | 0.116 | -0.106 | 0.353 | 2.31 | 1.47 | 1.29 | -0.519 | 0.0927
